Source: PubChem BioAssay (NCATS)
Records with an inconclusive call do not appear. Active and inactive are the calls of the source. The call rests on the fitted dose curve; in most records, active means well fitted cell-killing curve with a large enough effect; inconclusive means small, poorly fitted or top-dose-only effect, or effect the other way; inactive means no such curve, though single readings can be large or run the other way.

Experiment: Viability qHTS for spleen associated tyrosine kinase inhibitor (SYKi) drug resistant MV4-11 cells (AID 1963824); further: nearly all actives have a fitted effect of over 35% in size
Details: SYKi-resistant MV4-11 viability, CellTiter-Glo, 72 h; series mostly up to 45 µM; viability, % of control: at the top concentration
Method in brief: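 SYK inhibitor-resistant MV4-11 AML cells, 500 per well, added to predispensed compounds and incubated 72 hr at 37 C, 5% CO2. Viability measured by CellTiter-Glo luminescence after 10 min at room temperature.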
Potency means the concentration at half of the fitted maximal effect.

Row | Structure (SMILES) | Potency | viability, % of control
1 | CC(Oc1ccc2[nH]nc(/C=C/c3cnn(CCO)c3)c2c1)c1c(Cl)cncc1Cl (stereo unspecified) | 0.0116 µM (active) | –
2 | Nc1nc(NCC2CCC(CNS(=O)(=O)c3cccc4ccccc34)CC2)nc2ccccc12 (stereo unspecified) | 2.31 µM (active) | –
3 | CC1(C(=O)Nc2ccc(F)nc2)CCCN1c1nc(Nc2cc(C3CC3)[nH]n2)c2cccn2n1 (stereo unspecified) | 1.64 µM (active) | –
4 | CC(=O)N[C@@H](CC(=O)O)C(=O)N[C@@H](CCC(=O)O)C(=O)N[C@H](C(=O)N[C@@H](CC(=O)O)C(=O)Nc1ccc2c(C)cc(=O)oc2c1)C(C)C | 6.51 µM (active) | –
5 | FC(F)(F)c1ccc(/C=C/c2nc(COc3ccc(CCCCn4ccnn4)cc3)co2)cc1 | 0.0263 µM (active) | –
6 | OC[C@H]1O[C@@H](Oc2cc(O)cc(-c3cc4ccc(O)cc4o3)c2)[C@H](O)[C@@H](O)[C@@H]1O | 4.47 µM (active) | –
7 | O=C1CCCC2=C1C1(CCCC1)N=C(Nc1nc3ccccc3o1)N2 | 3.66 µM (active) | –
8 | COc1cc(N(C)CCN(C)C)c(N)cc1Nc1nccc(-c2cn(C)c3ccccc23)n1 | 10.3 µM (active) | –
9 | C=C(C(=O)O)[C@@H]1CC[C@@]2(C)CCC[C@@](C)(O)[C@@H]2C1 | – | 98.8% (inactive)
10 | CC(=O)Nc1cccc(-c2csc(Nc3cc(C)ccn3)n2)c1 | 16.4 µM (active) | –
11 | C[C@@H]1O[C@@H](O[C@H]2[C@H](O[C@H]3CO[C@@H](O[C@H]4CC[C@@]5(C)C(CC[C@]6(C)C5CC[C@]57OC[C@@]8(CC[C@](C)(CO)CC85)[C@H](O)C[C@]76C)C4(C)C)[C@H](O[C@@H]4O[C@H](CO)[C@@H](O)[C@H](O)[C@H]4O)[C@H]3O)O[C@H](CO)[C@@H](O)[C@@H]2O)[C@H](O)[C@H](O)[C@H]1O (stereo partly specified) | – | 95% [at 9.25 µM] (inactive)
